Consider one sequence from article PMC7862700, “An all-to-all approach to the identification of sequence-specific readers for epigenetic DNA modifications on cytosine”.

What all share (assay): DAPPL (digital affinity profiling via proximity ligation, sequencing); 10 mM Tris-HCl pH 7.5, 50 mM NaCl, 1 mM DTT, 4% glycerol, room temperature, 30 min; GST-TFs on glutathione beads, 16-mer random dsDNA library, 0.1% formaldehyde crosslink after washing; high values mean tight binding
What all share (settings): protein: recombinant; tags: N-terminal GST; dsDNA, one strand shown

One experiment deals with T1, ELK1 (Homo sapiens, UniProt P19419 1-428).
T1 sequence: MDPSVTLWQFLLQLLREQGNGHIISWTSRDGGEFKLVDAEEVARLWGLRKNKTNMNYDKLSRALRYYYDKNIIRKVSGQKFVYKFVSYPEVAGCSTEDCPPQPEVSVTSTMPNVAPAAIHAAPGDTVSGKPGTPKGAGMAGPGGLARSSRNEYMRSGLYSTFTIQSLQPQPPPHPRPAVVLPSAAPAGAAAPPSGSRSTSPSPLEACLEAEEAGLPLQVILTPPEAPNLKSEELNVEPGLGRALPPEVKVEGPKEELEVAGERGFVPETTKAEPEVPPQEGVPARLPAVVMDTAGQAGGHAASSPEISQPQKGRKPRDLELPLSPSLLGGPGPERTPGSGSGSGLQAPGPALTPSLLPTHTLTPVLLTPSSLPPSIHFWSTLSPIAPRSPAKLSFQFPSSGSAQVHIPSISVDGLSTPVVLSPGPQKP
An outline of the steps:
(§1)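 GST fusions of human transcription factors were expressed in yeast and captured with glutathione beads. Once given DNA barcodes and pooled alongside a tag-only sample, they were incubated for 30 min at room temperature with 200 nmole of a random double-stranded 16-mer DNA library in Tris/NaCl/DTT/glycerol buffer, then washed, crosslinked (0.1% formaldehyde), proximity-ligated, PCR-amplified and sequenced on an Illumina NextSeq500. The binding signal of each hexamer is its read frequency for a factor divided by its frequency for the tag-only sample.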

A further experiment has as its target T2, GABPA (Homo sapiens, UniProt Q06546 1-454).
T2 sequence: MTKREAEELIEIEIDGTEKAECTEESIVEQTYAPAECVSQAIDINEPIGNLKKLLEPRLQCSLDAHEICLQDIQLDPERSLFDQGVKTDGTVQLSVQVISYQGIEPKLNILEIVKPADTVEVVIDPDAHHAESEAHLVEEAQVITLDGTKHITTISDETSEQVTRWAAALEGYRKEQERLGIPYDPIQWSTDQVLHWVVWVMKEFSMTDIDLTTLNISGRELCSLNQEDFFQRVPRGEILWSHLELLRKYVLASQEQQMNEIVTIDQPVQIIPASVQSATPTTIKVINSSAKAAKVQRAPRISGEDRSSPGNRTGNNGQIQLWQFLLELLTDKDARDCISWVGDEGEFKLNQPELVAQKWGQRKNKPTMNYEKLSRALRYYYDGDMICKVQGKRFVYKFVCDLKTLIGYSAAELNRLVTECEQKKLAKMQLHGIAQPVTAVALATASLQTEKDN
A digest of the protocol:
as §1

The target of another experiment is ELF1 (Homo sapiens, UniProt P32519 1-619). An outline of the steps:
as §1

For the next experiment, the target named is T3, EHF (Homo sapiens, UniProt Q9NZC4 1-300).
T3 sequence: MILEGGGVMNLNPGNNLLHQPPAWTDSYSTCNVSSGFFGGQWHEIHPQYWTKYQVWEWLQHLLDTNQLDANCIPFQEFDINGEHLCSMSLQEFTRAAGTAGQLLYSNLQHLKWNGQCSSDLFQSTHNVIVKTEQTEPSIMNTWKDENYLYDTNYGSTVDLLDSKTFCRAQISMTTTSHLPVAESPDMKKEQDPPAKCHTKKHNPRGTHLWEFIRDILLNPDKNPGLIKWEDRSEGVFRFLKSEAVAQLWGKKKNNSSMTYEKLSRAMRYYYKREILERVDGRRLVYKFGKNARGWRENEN
A digest of the protocol: as §1

Another experiment deals with SPIB (Homo sapiens, UniProt Q01892 1-262). An outline of the steps:
as §1

Another experiment concerns the target T4, FEV (Homo sapiens, UniProt Q99581 1-238).
T4 sequence: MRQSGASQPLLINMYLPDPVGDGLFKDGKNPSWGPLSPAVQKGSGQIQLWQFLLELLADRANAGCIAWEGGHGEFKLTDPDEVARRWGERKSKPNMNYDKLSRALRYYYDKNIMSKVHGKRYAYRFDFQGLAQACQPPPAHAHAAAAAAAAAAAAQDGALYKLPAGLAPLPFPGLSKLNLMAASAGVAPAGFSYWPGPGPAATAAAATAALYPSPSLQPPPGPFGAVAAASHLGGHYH
A digest of the protocol: as §1

In a further experiment the target is ETV5 (Homo sapiens, UniProt P41161 1-510). A digest of the protocol: as §1
Chain of ETV5 (P41161 whole entry): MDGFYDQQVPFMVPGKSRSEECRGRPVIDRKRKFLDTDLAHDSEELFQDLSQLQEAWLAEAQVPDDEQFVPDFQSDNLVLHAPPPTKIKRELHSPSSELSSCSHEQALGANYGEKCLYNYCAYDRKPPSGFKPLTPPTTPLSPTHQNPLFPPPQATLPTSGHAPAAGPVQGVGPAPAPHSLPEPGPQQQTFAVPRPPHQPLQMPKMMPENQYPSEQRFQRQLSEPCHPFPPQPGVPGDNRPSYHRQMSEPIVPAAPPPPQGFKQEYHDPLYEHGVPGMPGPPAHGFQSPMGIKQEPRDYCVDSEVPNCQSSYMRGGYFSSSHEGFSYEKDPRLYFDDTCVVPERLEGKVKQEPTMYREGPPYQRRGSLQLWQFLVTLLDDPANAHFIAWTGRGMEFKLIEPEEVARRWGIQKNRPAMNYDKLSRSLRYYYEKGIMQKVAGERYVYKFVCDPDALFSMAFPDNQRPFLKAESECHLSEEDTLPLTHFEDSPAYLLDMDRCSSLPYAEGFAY
In a further experiment the target is T5, ELK4 (Homo sapiens, UniProt P28324-2 1-405).
T5 sequence: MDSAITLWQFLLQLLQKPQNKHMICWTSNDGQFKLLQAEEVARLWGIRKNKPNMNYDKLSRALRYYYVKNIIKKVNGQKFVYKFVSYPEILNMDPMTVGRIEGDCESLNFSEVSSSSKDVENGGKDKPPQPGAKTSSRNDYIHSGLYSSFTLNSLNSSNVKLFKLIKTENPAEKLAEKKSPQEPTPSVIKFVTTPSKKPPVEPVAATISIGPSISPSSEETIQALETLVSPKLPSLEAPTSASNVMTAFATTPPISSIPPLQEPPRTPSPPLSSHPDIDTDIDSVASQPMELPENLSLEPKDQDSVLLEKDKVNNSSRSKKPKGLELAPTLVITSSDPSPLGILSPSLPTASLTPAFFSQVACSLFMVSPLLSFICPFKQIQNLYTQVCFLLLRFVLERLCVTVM
A digest of the protocol: as §1

The next experiment addresses T6, ELF3 (Homo sapiens, UniProt P78545 1-371).
T6 sequence: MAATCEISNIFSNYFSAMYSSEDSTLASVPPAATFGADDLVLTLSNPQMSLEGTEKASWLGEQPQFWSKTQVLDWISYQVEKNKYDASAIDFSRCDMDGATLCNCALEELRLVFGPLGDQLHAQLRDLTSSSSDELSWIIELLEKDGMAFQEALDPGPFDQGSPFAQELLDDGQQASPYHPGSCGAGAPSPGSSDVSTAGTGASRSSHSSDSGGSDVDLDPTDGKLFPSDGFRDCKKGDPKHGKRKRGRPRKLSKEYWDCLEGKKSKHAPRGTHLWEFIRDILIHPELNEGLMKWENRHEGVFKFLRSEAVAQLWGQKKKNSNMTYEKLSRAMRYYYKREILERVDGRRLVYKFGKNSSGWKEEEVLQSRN
An outline of the steps: as §1

For another experiment, the target named is ETV1 (Homo sapiens, UniProt P50549 1-477). A digest of the protocol: as §1
Chain of ETV1 (P50549 whole entry): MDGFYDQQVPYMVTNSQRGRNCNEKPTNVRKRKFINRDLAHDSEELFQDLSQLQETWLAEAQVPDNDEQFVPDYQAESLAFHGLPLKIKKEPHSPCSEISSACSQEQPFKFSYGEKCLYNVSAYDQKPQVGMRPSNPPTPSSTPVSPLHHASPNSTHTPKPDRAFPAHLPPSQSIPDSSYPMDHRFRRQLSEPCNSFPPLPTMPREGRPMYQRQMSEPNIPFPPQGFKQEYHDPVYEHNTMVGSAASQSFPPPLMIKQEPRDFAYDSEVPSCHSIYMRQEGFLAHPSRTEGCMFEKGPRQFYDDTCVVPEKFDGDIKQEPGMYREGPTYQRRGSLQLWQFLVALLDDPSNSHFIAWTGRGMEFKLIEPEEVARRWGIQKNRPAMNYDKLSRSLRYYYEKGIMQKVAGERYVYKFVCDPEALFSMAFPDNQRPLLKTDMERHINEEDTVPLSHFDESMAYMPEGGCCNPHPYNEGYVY
The target in another experiment is T7, SPDEF (Homo sapiens, UniProt O95238 1-335).
T7 sequence: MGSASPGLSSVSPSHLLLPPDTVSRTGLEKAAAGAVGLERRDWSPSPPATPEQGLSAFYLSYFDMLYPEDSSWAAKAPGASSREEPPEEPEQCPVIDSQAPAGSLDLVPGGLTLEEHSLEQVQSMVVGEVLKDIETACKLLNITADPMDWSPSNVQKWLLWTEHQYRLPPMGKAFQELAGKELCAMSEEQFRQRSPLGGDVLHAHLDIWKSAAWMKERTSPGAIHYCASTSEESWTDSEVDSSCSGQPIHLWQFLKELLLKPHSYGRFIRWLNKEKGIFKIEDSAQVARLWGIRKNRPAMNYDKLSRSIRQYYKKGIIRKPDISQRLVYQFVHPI
An outline of the steps:
as §1

For the next experiment, the target named is T8, ETV7 (Homo sapiens, UniProt Q9Y603 1-341).
T8 sequence: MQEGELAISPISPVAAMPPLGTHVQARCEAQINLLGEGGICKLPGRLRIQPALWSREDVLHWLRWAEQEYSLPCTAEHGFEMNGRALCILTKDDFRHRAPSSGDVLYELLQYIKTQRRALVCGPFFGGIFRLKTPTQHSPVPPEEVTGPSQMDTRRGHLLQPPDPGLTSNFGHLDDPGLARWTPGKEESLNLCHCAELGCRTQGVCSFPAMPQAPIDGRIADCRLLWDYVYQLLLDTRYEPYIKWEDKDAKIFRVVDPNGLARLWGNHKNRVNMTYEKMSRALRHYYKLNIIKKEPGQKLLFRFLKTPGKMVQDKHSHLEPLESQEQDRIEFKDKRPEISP
An outline of the steps:
as §1

Another experiment has as its target T9, ETV3 (Homo sapiens, UniProt P41162-2 1-143).
T9 sequence: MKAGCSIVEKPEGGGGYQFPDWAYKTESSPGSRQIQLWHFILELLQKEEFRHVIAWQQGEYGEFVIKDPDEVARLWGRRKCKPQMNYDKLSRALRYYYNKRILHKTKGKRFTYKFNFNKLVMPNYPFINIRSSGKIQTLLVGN
An outline of the steps: as §1

The target in another experiment is ETV6 (Homo sapiens, UniProt P41212 1-452). An outline of the steps:
as §1

Chain of ETV6 (P41212 whole entry): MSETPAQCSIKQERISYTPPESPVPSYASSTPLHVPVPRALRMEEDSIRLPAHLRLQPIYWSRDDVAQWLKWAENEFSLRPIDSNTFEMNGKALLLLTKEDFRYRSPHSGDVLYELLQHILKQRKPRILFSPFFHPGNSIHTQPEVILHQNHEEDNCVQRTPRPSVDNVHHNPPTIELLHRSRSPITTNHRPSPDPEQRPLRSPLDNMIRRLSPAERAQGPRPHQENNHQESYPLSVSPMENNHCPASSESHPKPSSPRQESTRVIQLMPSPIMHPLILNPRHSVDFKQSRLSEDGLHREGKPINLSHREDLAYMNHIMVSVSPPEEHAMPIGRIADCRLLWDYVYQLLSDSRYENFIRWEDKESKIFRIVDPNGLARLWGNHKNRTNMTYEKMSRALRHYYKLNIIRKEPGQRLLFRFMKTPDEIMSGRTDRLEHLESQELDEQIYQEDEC
Chain of SPIB (Q01892 whole entry): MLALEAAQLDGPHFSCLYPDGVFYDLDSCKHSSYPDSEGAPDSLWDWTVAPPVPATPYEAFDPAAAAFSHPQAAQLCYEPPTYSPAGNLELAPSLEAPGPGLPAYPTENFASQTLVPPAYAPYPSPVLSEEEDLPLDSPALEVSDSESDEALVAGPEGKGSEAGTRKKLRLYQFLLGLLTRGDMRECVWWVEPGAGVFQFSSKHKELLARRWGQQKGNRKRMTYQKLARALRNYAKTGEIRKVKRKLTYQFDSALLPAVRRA
Chain of ELF1 (P32519 whole entry): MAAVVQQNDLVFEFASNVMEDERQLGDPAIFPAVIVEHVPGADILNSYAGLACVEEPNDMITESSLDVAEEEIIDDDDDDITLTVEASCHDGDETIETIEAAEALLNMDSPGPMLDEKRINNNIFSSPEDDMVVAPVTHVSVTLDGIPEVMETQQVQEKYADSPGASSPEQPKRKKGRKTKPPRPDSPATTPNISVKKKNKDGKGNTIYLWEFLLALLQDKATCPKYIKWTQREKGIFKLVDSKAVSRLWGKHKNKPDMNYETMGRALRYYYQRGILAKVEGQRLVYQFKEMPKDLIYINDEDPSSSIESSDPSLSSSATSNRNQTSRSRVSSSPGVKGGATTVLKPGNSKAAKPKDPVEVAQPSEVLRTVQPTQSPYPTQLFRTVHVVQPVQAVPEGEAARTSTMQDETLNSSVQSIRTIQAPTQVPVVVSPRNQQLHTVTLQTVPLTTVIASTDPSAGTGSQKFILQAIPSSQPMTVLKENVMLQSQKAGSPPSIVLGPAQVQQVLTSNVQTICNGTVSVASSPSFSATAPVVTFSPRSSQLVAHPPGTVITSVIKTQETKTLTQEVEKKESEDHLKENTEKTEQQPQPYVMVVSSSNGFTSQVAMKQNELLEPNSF

Consider TCGTCC, for which the binding signal in the experiment with ELK1 was 1.1 fold enrichment (6-mer frequency, TF over GST control); with GABPA, 1.05 fold enrichment (6-mer frequency, TF over GST control); in the experiment with ELF1, 1.03 fold enrichment (6-mer frequency, TF over GST control); with EHF, 1 fold enrichment (6-mer frequency, TF over GST control); in the experiment with SPIB, 1.06 fold enrichment (6-mer frequency, TF over GST control); in the experiment with FEV, 1 fold enrichment (6-mer frequency, TF over GST control). Also, the binding signal in the experiment with ETV5 was 1.01 fold enrichment (6-mer frequency, TF over GST control); with ELK4, 1.15 fold enrichment (6-mer frequency, TF over GST control); with ELF3, 1.08 fold enrichment (6-mer frequency, TF over GST control); in the experiment with ETV1, 1.06 fold enrichment (6-mer frequency, TF over GST control); with SPDEF, 1.08 fold enrichment (6-mer frequency, TF over GST control); in the experiment with ETV7, 1.08 fold enrichment (6-mer frequency, TF over GST control). Further, the binding signal with ETV3 is 1.04 fold enrichment (6-mer frequency, TF over GST control); in the experiment with ETV6 it was 1.08 fold enrichment (6-mer frequency, TF over GST control).
